Reference: the supplement of paper PMC13380429

Tests used:
[1] = system: Vero E6 infected with SARS-CoV-2; assay: morphology score (similarity to uninfected cells); higher = more like uninfected cells; details: 24 h
[2] = system: Vero E6 infected with SARS-CoV-2; assay: SARS-CoV-2 infection rate relative to infected DMSO; higher = more infection, active = 60 or less; details: 24 h

Compound | morphology score [1] | SARS-CoV-2 infection rate [2]
NC(=O)NCCN1CCN(c2cccc(C(F)(F)F)c2)CC1 [fluprazine] (10 µM) | 0.0715 | 106% (inactive)
CCCCCCCCCCCCCCC[C@@H](O)[C@@H](N)CO [safingol] (10 µM) | -0.197 | 117% (inactive)
O=P(O)(O)C(O)(Cc1cccnc1)P(=O)(O)O [risedronate] (10 µM) | 0.123 | 89% (inactive)
CC(C)(c1ccc(O)cc1)c1ccc(O)cc1 [bisphenol-A] (10 µM) | 0.0642 | 106% (inactive)
Cc1cc(N2CCOCC2)cc2[nH]c(-c3c(NC[C@@H](O)c4cccc(Cl)c4)cc[nH]c3=O)nc12 (0.833333 µM) | 0.0224 | 110% (inactive)
O=C1NC(=O)c2c1c(-c1ccccc1)cc1[nH]c3ccc(O)cc3c21 (0.833333 µM) | 0.685 | 93.5% (inactive)
O=c1[nH]c([C@@H]2CCCN2)nc2c1oc1ccc(Cl)cc12 (0.833333 µM) | 0.106 | 104% (inactive)
O=c1cc(-c2ccc(O)cc2)oc2cc(O)cc(O)c12 [apigenin] (10 µM) | 0.129 | 104% (inactive)
C[C@]12CC[C@H]3[C@@H](CC[C@]4(O)C[C@@H](O)CC[C@]34C=O)[C@@]1(O)CC[C@@H]2C1=CC(=O)OC1 [K-strophanthidin] (0.833333 µM) | 0.0264 | 92% (inactive)
COCC1=C(C(=O)O)N2C(=O)[C@@H](NC(=O)/C(=N\OC)c3csc(N)n3)[C@H]2SC1 [cefpodoxime] (10 µM) | 0.105 | 104% (inactive)
CN(C)CCCO[C@@H]1[C@H]2OC(C)(C)O[C@H]2O[C@@H]1[C@H](O)CO [amiprilose] (10 µM) | -0.0292 | 104% (inactive)
N#C[C@@H]1CCCN1C(=O)CNC12CC3CC(CC(O)(C3)C1)C2 [vildagliptin] (10 µM) | 0.00182 | 91% (inactive)
CC(=O)OCC(=O)[C@@]1(O)CC[C@H]2[C@@H]3CCC4=CC(=O)C=C[C@]4(C)[C@@]3(Cl)[C@@H](Cl)C[C@@]21C [dichlorisone-acetate] (10 µM) | -0.00102 | 102% (inactive)
O[C@H]1[C@H](O)[C@@H](O)CN2CC[C@H](O)[C@H]12 [castanospermine] (10 µM) | -0.18 | 112% (inactive)
CC(C)c1cccc2c1OC(C(C)C)C(=S)N2CC(=O)O (stereo not drawn) (10 µM) | 0.0177 | 102% (inactive)
O=C(CCCN1CCN(c2ccccn2)CC1)c1ccc(F)cc1 [azaperone] (10 µM) | 0.13 | 83% (inactive)
C/C=C(/C)C(=O)O[C@H]1C(C)=C[C@]23C(=O)[C@@H](C=C(CO)[C@@H](O)[C@]12O)[C@H]1[C@@H](C[C@H]3C)C1(C)C [ingenol-mebutate] (0.833333 µM) | -0.298 | 95% (inactive)
C[C@@H]1Cc2c([nH]c3ccccc23)[C@@H](c2c(F)cc(/C=C/C(=O)O)cc2F)N1CC(C)(C)F (10 µM) | -0.0686 | 105% (inactive)
O=S(=O)(O)c1ccc(-c2c3nc(c(-c4ccc(S(=O)(=O)O)cc4)c4ccc([nH]4)c(-c4ccc(S(=O)(=O)O)cc4)c4nc(c(-c5ccc(S(=O)(=O)O)cc5)c5ccc2[nH]5)C=C4)C=C3)cc1 (10 µM) | -0.0273 | 102% (inactive)
CC(C)(O)c1ccccc1CC[C@@H](SCC1(CC(=O)O)CC1)c1cccc(/C=C/c2ccc3ccc(Cl)cc3n2)c1 [montelukast] (10 µM) | 0.169 | 92.5% (inactive)

Compound | morphology score [1] | SARS-CoV-2 infection rate [2]
CC(C)c1ccc2oc3nc(N)c(C(=O)O)cc3c(=O)c2c1 [amlexanox] (10 µM) | -0.183 | 111% (inactive)
CO[C@@H]1[C@H](N(C)C(=O)c2ccccc2)C[C@H]2O[C@]1(C)n1c3ccccc3c3c4c(c5c6ccccc6n2c5c31)C(=O)NC4 [midostaurin] (10 µM) | -0.108 | 110% (inactive)
CC(C)C(=O)SCCCCC[C@H](NC(=O)OC(C)(C)C)C(=O)NC12CC3CC(CC(C3)C1)C2 (10 µM) | -0.113 | 97% (inactive)
NCCc1cc(O)c(O)cc1O [oxidopamine] (10 µM) | 0.0957 | 102% (inactive)
CCOC(=O)[C@H](CCc1ccccc1)N[C@@H](C)C(=O)N1[C@H](C(=O)O)C[C@@H]2CCC[C@@H]21 [ramipril] (10 µM) | 0.0476 | 98.5% (inactive)
C[C@H](Nc1ncnc2[nH]cnc12)c1nc2ccc(F)cc2c(=O)n1-c1ccccc1 [acalisib] (0.833333 µM) | -0.115 | 110% (inactive)
Nc1nc2c(ccc3ccccc32)s1 (10 µM) | -0.0747 | 102% (inactive)
Nc1nc(=O)c(Br)c(-c2ccccc2)[nH]1 [bropirimine] (10 µM) | 0.109 | 99.5% (inactive)
COc1cc(OC)c(C(=O)CCCCN2CCC3(CC2)NC(=O)NC3=O)cc1NS(=O)(=O)c1ccc(C(F)(F)F)cc1 (10 µM) | 0.222 | 93% (inactive)
CCC[C@H](N[C@@H](C)C(=O)N1[C@H](C(=O)O)C[C@@H]2CCCC[C@@H]21)C(=O)OCC [perindopril] (10 µM) | 0.104 | 95% (inactive)
Cc1ncc[nH]1 [2-methylimidazole] (10 µM) | 0.049 | 95% (inactive)
O=C1N(c2ccccc2)c2ccccc2C1(Cc1ccncc1)Cc1ccncc1 [linopirdine] (10 µM) | 0.249 | 91% (inactive)
CC1CCc2c(N3CCC(O)CC3)c(F)cc3c(=O)c(C(=O)O)cn1c23 (stereo not drawn) [nadifloxacin] (10 µM) | -0.0037 | 106% (inactive)
CCn1c(=O)c2c(nc(/C=C/c3ccc(OC)c(OC)c3)n2C)n(CC)c1=O [istradefylline] (10 µM) | 0.157 | 108% (inactive)
O=C(Nc1cccc2cccnc12)c1ccc(N2C(=O)[C@@H]3[C@H](C2=O)[C@@H]2C=C[C@H]3C2)cc1 [endo-IWR-1] (10 µM) | -0.0752 | 98.5% (inactive)
CCN(CC)CCOCCOC(=O)C(CC)(CC)c1ccccc1 [oxelaidin] (10 µM) | 0.423 | 73.5% (inactive)
CCCn1c(=O)c(C)cn2nc(N)nc12 (10 µM) | 0.276 | 96.5% (inactive)
C[C@@H]1CN(Cc2ccc(F)cc2)[C@@H](C)CN1C(=O)c1cc2c(C(=O)C(=O)N(C)C)cn(C)c2cc1Cl [talmapimod] (10 µM) | 0.103 | 88.5% (inactive)
O=C(O)C[C@H](O)C(=O)O [malic-acid] (10 µM) | -0.0659 | 104% (inactive)
O=C1CCCN1CC#CCN1CCCC1 [oxotremorine-sesquifumarate] (10 µM) | 0.062 | 100% (inactive)

Compound | morphology score [1] | SARS-CoV-2 infection rate [2]
O=C(NCCN1CCN(c2ncccn2)CC1)C12CC3CC(CC(C3)C1)C2 [adatanserin] (10 µM) | 0.159 | 109% (inactive)
Cc1c(C(=O)NN2CCCCC2)nn(-c2ccc(Cl)cc2Cl)c1-c1ccc(Cl)cc1 [rimonabant] (10 µM) | 0.17 | 110% (inactive)
COc1cccc(-c2cc(NCc3ccc4c(c3)OCO4)nc(N)n2)c1 (10 µM) | -0.021 | 111% (inactive)
OCc1ccc(O[C@@H]2O[C@H](CO)[C@@H](O)[C@H](O)[C@H]2O)cc1 [gastrodin] (10 µM) | 0.19 | 106% (inactive)
CCCCOc1ccc(OCCCN2CCOCC2)cc1 [pramoxine] (10 µM) | -0.0144 | 106% (inactive)
Cc1nc2c(-c3cnc(N)nc3)nc(N3CCOCC3)nc2n1C(C)C (10 µM) | -0.0616 | 108% (inactive)
NC[C@@H](O)CC(=O)O [aminohydroxybutyric-acid] (10 µM) | 0.226 | 92% (inactive)
COc1ccc(-c2cc(=O)c3c(OC)c(OC)c(OC)c(OC)c3o2)cc1 [tangeritin] (10 µM) | 0.00246 | 105% (inactive)
N[C@@H](Cc1cc(I)c(Oc2ccc(O)c(I)c2)c(I)c1)C(=O)O [liothyronine] (10 µM) | 0.106 | 108% (inactive)
COc1ccc(NS(=O)(=O)c2sc3ccc(Cl)cc3c2C)cc1N1CCNCC1 (10 µM) | 0.192 | 108% (inactive)
C[C@H](NC(=O)/C(C#N)=C/c1cccc(Br)n1)c1ccccc1 (0.833333 µM) | -0.0278 | 118% (inactive)
CC(C)CN(C[C@@H](O)[C@H](Cc1ccccc1)NC(=O)O[C@H]1CO[C@H]2OCC[C@H]21)S(=O)(=O)c1ccc(N)cc1 [darunavir] (10 µM) | 0.156 | 107% (inactive)
CC(C)(C)c1ccc(CN2CCN(C(c3ccccc3)c3ccc(Cl)cc3)CC2)cc1 (stereo not drawn) [buclizine] (10 µM) | 0.307 | 90.5% (inactive)
COc1cc2c(cc1OC)[C@H](C)NCC2 [Isoquinoline,-6,7-dimethoxy-1-methyl-1,2,3,4-tetrahydro,] (10 µM) | 0.0205 | 105% (inactive)
CCOc1ccc2ccccc2c1C(=O)N[C@@H]1C(=O)N2[C@@H]1SC(C)(C)[C@@H]2C(=O)O [nafcillin] (10 µM) | -0.164 | 112% (inactive)
NS(=O)(=O)c1cc2c(cc1Cl)N=CNS2(=O)=O [chlorothiazide] (10 µM) | -0.179 | 106% (inactive)
N#Cc1ccc(C2CCCc3cncn32)cc1 (stereo not drawn) [fadrozole] (10 µM) | 0.114 | 102% (inactive)
Cc1c(Cl)c(C)[n+]([O-])c(Cl)c1-c1noc(-c2cc(O)c(O)c([N+](=O)[O-])c2)n1 [opicapone] (10 µM) | 0.125 | 102% (inactive)
O=C(c1ccc(F)cc1)C1CCN(CCCCc2ccccc2)CC1 [4-(4-fluorobenzoyl)-1-(4-phenylbutyl)-piperidine] (10 µM) | -0.00104 | 110% (inactive)
